Screening results: PubChem, National Center for Advancing Translational Sciences (NCATS)
Rows were chosen to be rich in hits. Some 9.5% of all compounds tested hit in one or more screens of this group.
SARS PLP yeast: SARS-CoV PLP inhibition in yeast. S. cerevisiae expressing SARS-CoV PLpro, growth rescue. Potency, µM (series often up to 32.9 µM), without a hit: at the top dose activity, positive = growth rescue, most hits filed as activators. actives 0.19% (n = 330,000); further: 0% is about no effect; nearly all actives have a fitted effect of over 55% in size
Pf growth 96h: inhibits malaria parasite growth, 96 h | P. falciparum luciferase reporter growth, 96 h | Potency, µM (highest dose often 28.7 µM), for inactives: top-dose activity change, negative = inhibition, most hits filed as inhibitors | actives 6.9% (n = 320,000); active means well fitted inhibition curve with a large enough effect; inconclusive means small, poorly fitted or top-dose-only effect, or another doubt; inactive means no such curve, though single readings can be large or run the other way; further: on the % scale 0 is the no-effect control and ±100 the full control effect
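Infected RBCs, 2% Hct / 0.05% parasitemia final; luciferase-reporter P. falciparum; cpd 96 h, 37 C, 5% CO2; luciferase detection reagent; luminescence.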
NS1 inh: blocks influenza NS1 protein function | Potency, µM (top dose mostly 46.1 µM), for inactives: top-dose activity, positive = more growth | actives 0.4% (n = 270,000) | AID 2326; further: actives are rising curves; nearly all actives have a fitted effect of over 50% in size
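Compounds were scored for reversing the slow growth caused by influenza A NS1 in S. cerevisiae, measured by optical density at 600 nm. Assay medium contained 2% galactose at pH 6.0; NS1-free yeast of the same strain were the positive control.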
Pf growth 48h: inhibits P. falciparum growth in the first generation, 48 h | AID 504832 | P. falciparum luciferase growth in erythrocytes, 48 h | actives 5.9% (n = 310,000) | Potency, µM (top dose mostly 28.7 µM), inactives show at the highest dose activity change, negative = inhibition, hits mostly inhibitors; active means well fitted inhibition curve with a large enough effect; inconclusive means small, poorly fitted or top-dose-only effect, or another doubt; inactive means no such curve, though single readings can be large or run the other way; further: on the % scale 0 is the no-effect control and ±100 the full control effect
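Luciferase-expressing P. falciparum in infected erythrocytes (2% hematocrit, 0.1% parasitemia final) in RPMI 1640/0.5% Albumax were exposed to compound for 48 hours at 37 C, 5% CO2; growth read as luminescence.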
RE007 growth inh: less growth of the S. pombe RE007 Vpr strain; S. pombe RE007 Vpr strain, BacTiter-Glo ATP luminescence, 24 h; Potency, µM (series often up to 92.2 µM), without a hit: at the highest dose activity change, negative = less growth, hits mostly inhibitors; actives 0.21% (n = 360,000); AID 651644; active means well fitted falling curve with a large enough effect; inconclusive means small, poorly fitted or top-dose-only effect; inactive means no such curve, though single readings can be large or run the other way; further: on the % scale 0 is the no-effect control and ±100 the full control effect; nearly all actives have a fitted effect of over 50% in size
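Fission yeast RE007 carrying one integrated HIV-1 vpr copy, seeded at OD 0.01 in PMG+AL medium with 23 nL pinned compound. Grown 24 h at 30 degrees; viability read by BacTiter-Glo luminescence after 5 min.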
Starred values were filed as active, the others as inactive; u = inconclusive; x = not tested or not shown; [ ] = dose if it differs, or a comment. Unless noted, the call rests on the fitted dose curve. Potency means the concentration at half of the fitted maximal effect.

SMILES	SARS PLP yeast	Pf growth 96h	NS1 inh	Pf growth 48h	RE007 growth inh
COc1ccc2nc(NC(=O)C3CCN(S(=O)(=O)c4cnc[nH]4)CC3)sc2c1	1%	2%	1%	-27%	-2%
COc1ccc2[nH]c3c(=O)n4c(nc3c2c1)SCC4	-2%	10µM*	x	30%	-6%
CCN(CC)c1ccc([C@H]2[C@@H]3CCCC[C@]3(O)CCN2CC(=O)NCc2ccco2)cc1	0%	u	-6%	10µM*	-1%
COc1ccc(OCC(=O)N2CCC3(CC2)CC(=O)c2ccccc2O3)cc1	-2%	u	x	u	7%
C/C(CC(=O)Nc1ccccn1)=N\NC(=O)c1ccc2ccccc2c1	3%	1.9µM*	-1%	24%	-2%
O=C(O)c1ccccc1C(=O)c1cccs1	7%	-4%	3%	2%	-9%
CCCc1cc(=O)oc2c(C)c(OCC(=O)Nc3ccc(CN4CCOCC4)cc3)ccc12	0%	4.1µM*	14%	u	4%
Cc1cc(S(=O)(=O)NCCC2=CCCCC2)ccc1Br	-1%	50%	x	2%	-21%
CC(C)C[C@@H](CO)N1CCN(Cc2cccc(C#N)c2)CCC1=O	-6%	76%	-1%	38%	-24%
CCOc1ccccc1C(=O)NC(C)c1ccc(-n2ccnc2)cc1 (stereo unspecified)	0%	8.3µM*	1%	u	-14%
NC1=NC[C@H](Cc2ccccc2)N1CCc1cccc(F)c1	8%	3.7µM*	-1%	5.9µM*	-4%
Cc1nc(-c2ccc(Cl)cc2)sc1C1(C)CC(c2cccc(F)c2)=NO1 (stereo unspecified)	-1%	65%	-3%	77%	9%
CN(C)CCCN1c2ccccc2Sc2ccc(Cl)cc21	5%	u	-21%	10µM*	-4%[18.4 µM]
CC(C)c1ccc(Nc2nc(CC(=O)O)cs2)cc1	1%	52%	x	273%	-5%
NC(=O)c1c(/N=C/c2cccs2)sc2c1CCCC2	-1%	55%	-1%	53%	-2%
CC(CCc1ccc(O)cc1)NC1c2ccccc2-c2ccccc21 (stereo unspecified)	3%	u	-6%	15µM*	4%
O=c1cc(CN2CCCCC2)c2c(ccc3ccccc32)o1	x	x	x	x	-22%
O=C(C[n+]1cc(-c2ccc(Cl)c(Cl)c2)n2c1CCC2)N1c2ccccc2Sc2ccccc21	-28%	u	0%	2.6µM*	9%
NC(=O)c1c(NC(=O)C2COc3ccccc3O2)sc2c1CCN(Cc1ccccc1)C2 (stereo unspecified)	1%	-12%	-11%	-14%	5%
CCCCNC(=O)c1[nH]c(C2CCNCC2)nc1-c1cccc(C(F)(F)F)c1	x	x	x	x	-10%
CC(C)(C)c1ccc(C(=O)NC(=S)N2CCOCC2)cc1	4%	2.6µM*	1%	-80%	12%
CCOc1ccc(NC(=O)C23CC4CC(C2)CC(c2ccccc2)(C4)C3)cc1	-3%	1.9µM*	u	u	3%
O=[N+]([O-])c1cc(S(=O)(=O)C(F)(F)F)ccc1Sc1nc2ccccc2s1	-32%	9.3µM*	-121%	u	17%
COC(=O)[C@]1(Cc2ccccc2)N[C@H](c2ccc(-c3cccc(Cl)c3)cc2)[C@@H]2C(=O)N(C)C(=O)[C@@H]21	-7%	5.2µM*	x	13µM*	33%
OCCC1CN(Cc2cnc(-c3ccccc3)s2)CCN1Cc1ccccc1 (stereo unspecified)	2%	12µM*	-3%	-22%	-10%
SMILES	SARS PLP yeast	Pf growth 96h	NS1 inh	Pf growth 48h	RE007 growth inh
CCN1CCN(C(=S)NC(=O)c2cccs2)CC1	1%	-24%	17%	u	-1%
CC[C@]12C(=O)N(C)C[C@H]([C@@H]3C(=O)N(C)C(=O)[C@@H]31)N2C(=O)c1ccc(C(C)(C)C)cc1	x	x	x	x	-15%
Cc1ccc(-c2ccc([C@H]3[C@@H]4C=CCC[C@@]4(C)C(=O)N3Cc3ccccc3)c(F)c2)cc1	-2%	13µM*	16%	u	26%
O=C(C(=O)N1CCCc2ccccc21)N1CCCc2ccccc21	2%	u	-14%	2%	2%
COc1ccccc1NS(=O)(=O)c1cc(NC(=O)CNC(=O)c2ccc(C)s2)ccc1Cl	10%	6%	15%	12%	-3%
COC(=O)[C@]1(C)N[C@H](c2ccc(SC3CCCCC3)c(OC)c2)[C@@H]2C(=O)N(C)C(=O)[C@@H]21	3%	u	x	u	-10%
CSc1ccc(C(=O)C2CCCN(C(=O)Cc3nonc3C)C2)cc1 (stereo unspecified)	1%	4%	-8%	-2%	-6%
CC1(C(=O)NS(=O)(=O)C2CC2)CCCN(C(=O)c2cccnc2Oc2ccccc2)C1 (stereo unspecified)	x	x	x	x	-2%
c1ccc(CN2CCC(Nc3nc(-c4cccs4)nc4ccccc34)CC2)cc1	-3%	5.2µM*	x	5.2µM*	6%
Cc1cc(C)c[n+](CC(=O)c2ccc(C)c([N+](=O)[O-])c2)c1	3%	u	u	24%	-8%
COCCNC(=O)c1ccc2c(=O)n(CCCN3CCCC3=O)c(=S)[nH]c2c1	3%	u	x	u	7%
CC1(C)CC2CC(C)(CN2C(=O)COC(=O)c2cncc(Br)c2)C1 (stereo unspecified)	2%	30%	x	12%	2%
COc1ccc(-c2cc([N+](=O)[O-])ccc2OCC(=O)N(C)CC(=O)Nc2ccc(C)cc2)cc1	5%	9.3µM*	x	6.6µM*	0%
COc1ccc(CCN(C)CC(O)COC(c2ccc(F)cc2)c2ccc(F)cc2)cc1OC (stereo unspecified)	1%	10µM*	2%	13µM*	0%
Cc1ccc(-n2c(-c3ccccc3)c[n+]3c2CCC3)cc1	-1%	0.74µM*	0%	1µM*	-6%
CCCc1c(C(=O)N/N=C/c2sccc2C)nnn1-c1nonc1N	-1%	8%	6%	41%	2%
CCOC(=O)CNC(=O)N1CCC(CCOc2ccccc2)(C(=O)OCC)CC1	0%	8.3µM*	-1%	6%	1%
Cc1cc(NCc2ccccn2)n2nc(C)c(-c3ccccc3)c2n1	-3%	2.1µM*	-35%	1.7µM*	-14%
NC(N)=NN=C(/C=C/c1ccc([N+](=O)[O-])o1)/C=C/c1ccc([N+](=O)[O-])o1	x	3µM*	x	2.4µM*	x
N/C(=N\OC(=O)c1ccc(Cl)cc1Cl)c1cccnc1	-1%	4.7µM*	-7%	-36%	-2%
COc1cccc(N2CCc3c(C)nc4ccc(Cl)cc4c32)c1	-2%	12µM*	-43%	13µM*	9%
CCOc1ccc(/C=N/NC(=S)NC2CC3CC2C2C=CCC32)cc1 (stereo unspecified)	-2%	0.66µM*	7%	4.1µM*	-16%
COc1ccc(/C=N\n2nnc3ccccc32)cc1	-7%	0.41µM*	-6%	70%	-11%
